# Hits are enriched below; roughly 1.2% of the tested compounds scored in any of these assays.
# NSD2 HMT inh = NSD2 histone methyltransferase inhibitors, primary screen, biochemical, AlphaScreen, single concentration, set 2; Histone-lysine N-methyltransferase NSD2 (Homo sapiens), O96028; NSD2 peptide methylation, 120 min; inhibition, % at 12.5 µM; hit rate 0.54% among 310,000; in the data active = inhibition above about 50%
# miR-122 sensor = miR-122 Renilla sensor signal increase in Huh7, primary screen, miR-122 inhibitor project, cell-based, single point, plate reader. Huh7 miR-122 Renilla luciferase sensor, 48 h; neutral wells = 0, positive control = 100. activation (reporter increase), % at 12.5 µM. hit rate 0.3% among 340,000. AID 602342, 2012;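 active = mean replicate activation score at least 90 and every replicate individually at or above 90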;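 note: higher luciferase means less miR-122 activity so hits act as miR-122 inhibitors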
# PglD inh = C. jejuni PglD acetyltransferase inhibitors, primary screen, biochemical, DTNB colorimetric, single point; AID 602405, 2012; hit rate 0.098% among 360,000; inhibition, % at 12.5 µM; purified PglD enzyme, DTNB colorimetric CoA detection; in the data active = inhibition above about 16%, passing the limit was not always enough
# Statin myotox sup = suppressors of statin myotoxicity in C2C12 myotubes, primary screen, cell-based, single point, plate reader; AID 602340, 2012; hit rate 0.78% among 330,000; C2C12 myotubes + simvastatin, ATP luminescence, 48 h; scaled: DMSO 0, geranylgeraniol control 100; rescue of ATP level, % at 7.49 µM;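 active = mean ATP rescue above about 67%, or every replicate alone reaching that limit, limit read from the data, passing the limit was not always enough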;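 note: myotubes were challenged with 10 µM simvastatin during compound exposure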
# * = called active by the depositor; . = no result shown; [ ] = another dose, or the depositor's remark.
SMILES,NSD2 HMT inh,miR-122 sensor,PglD inh,Statin myotox sup
c1ccc(-c2cc(N3CCCCC3)ncn2)cc1,1,1,-1,.
C[C@H](CO)N1C[C@H](C)[C@H](CN(C)Cc2ccc3c(c2)OCO3)Oc2ccc(NC(=O)CCCCCC(=O)Nc3ccccc3N)cc2CC1=O,.,0[16.7 µM],2,103*
C[C@@H]1CN([C@@H](C)CO)C(=O)Cc2cc(NC(=O)CCCCCC(=O)Nc3ccccc3N)ccc2O[C@@H]1CN(C)Cc1ccc(Cl)c(Cl)c1,.,-13[16.7 µM],5,37
CSc1nc2c(c(=O)[nH]1)CCCC2,-2,4,3,119*
Cc1ccc(S(=O)(=O)N2CCN(S(=O)(=O)c3ccc(C)cc3)C2c2ccccc2)cc1,-4,8,-2,139*
NS(=O)(=O)c1ccc(N=Nc2ccc(O)c3ncccc23)cc1,5,.,.,.
COCCNC(=O)[C@@]1(Cc2ccccc2)C=C[C@@H](C)N1C(C)=O,.,-1,4,121*
C[C@@H]1CN([C@@H](C)CO)C(=O)c2cc(NC(=O)Nc3cccc4ccccc34)ccc2O[C@@H](C)CCCCO[C@H]1CN(C)C(=O)NC1CCCCC1,.,-2[16.7 µM],4,9
CC(C)C[C@@H](CO)N(Cc1ccccc1)S(=O)(=O)N(Cc1ccccc1)[C@H](CO)CC(C)C,.,16,-3,126*
COc1ccc(S(=O)(=O)NCc2csc(C)n2)cc1,-7,7,.,142*
CCCC(=O)Nc1ccc2c(c1)C(=O)N(C)C[C@H](OC)[C@H](C)CN(C(=O)CC)[C@@H](C)CO2,.,3[16.7 µM],.,-3
CN1CCN(C2=Cc3ccc(Cl)cc3Sc3ccc(F)cc32)CC1,12,-7,-4,.
O=C(N/N=C/c1cccs1)C(O)c1ccccc1 (configuration not stated),0,197*,-5,-2
COc1ccccc1NS(=O)(=O)c1cc(NC(=O)/C=C/c2cccs2)ccc1N1CCOCC1,-2,258*,-1,18
CC(=O)N1CCc2cc(Br)cc(S(=O)(=O)NCc3ccc(Cl)cc3)c21,33,110*,1,-7
Cc1cccc(NC(=O)c2cc(S(=O)(=O)NCc3ccco3)ccc2F)c1C,.,34,-3,79*
C/C(=N\NC(=O)c1ccccc1O)C1C(=O)c2ccccc2C1=O,8,119*,0,-17
CC1CCCCN1S(=O)(=O)c1ccc(C(=O)Nc2sccc2C(N)=O)cc1 (configuration not stated),.,-2,-8,109*
O=C(NC(NC(=S)Nc1c(Cl)cccc1Cl)C(Cl)(Cl)Cl)c1cccc([N+](=O)[O-])c1 (configuration not stated),-1,174*,8,.
COc1ccc(S(=O)(=O)Nc2ccc3c(c2)C(=O)N([C@@H](C)CO)C[C@@H](C)[C@@H](CN(C)S(=O)(=O)c2ccc(F)cc2)OCCCC[C@@H](C)O3)cc1,.,-6[16.7 µM],3,133*
CCN(CCCNC(=O)C1CCC(=O)N1C(C)C)c1cccc(C)c1 (configuration not stated),6,8,0,126*
COc1ccccc1-n1cnc2cc(NCc3ccccc3O)ccc21,.,21,-1,2
CCCOc1ccccc1C1CC(=O)NC2=C1C(=O)CCC2 (configuration not stated),-1,59,3,-52
O=C(N/C(=C/c1ccc(Br)cc1)C(=O)N1CCCC1)c1cccs1,0,.,.,.
C[C@H]1CN([C@@H](C)CO)S(=O)(=O)c2ccc(C#Cc3ccccc3F)cc2O[C@H]1CN(C)C(=O)c1ccc2c(c1)OCO2,.,41[16.7 µM],2,28
SMILES,NSD2 HMT inh,miR-122 sensor,PglD inh,Statin myotox sup
O=C(NCc1ccco1)C1Cc2ccccc2CN1S(=O)(=O)c1ccccc1F (configuration not stated),.,10,2,67*
Cc1noc(C)c1NC(=O)Nc1ccc2c(c1)C(=O)N([C@H](C)CO)C[C@@H](C)[C@H](CN(C)Cc1ccc3c(c1)OCO3)O2,.,0[16.7 µM],1,1
Cc1[nH]n(-c2ccccc2)c(=O)c1C(C[N+](=O)[O-])c1ccccc1Cl (configuration not stated),8,0,0,118*
Cc1ccc(Cn2c(=O)cc(C(=O)O)c3ccccc32)cc1,-4,3,-7,2
CO[C@H]1CC[C@@H]2CCOc3ccc(C#N)cc3C(=O)N(C)C[C@@H](OC)[C@@H](C)C(=O)N(C)C[C@H]1O2,.,.,3,75*
Cc1ccc(-c2nn(Cc3ccccc3)cc2/C=C/C(=O)O)cc1C,-2,0,-5,86*
